Measurements as given in PubChem BioAssay AID686979 (National Center for Advancing Translational Sciences (NCATS), 2013).
Where “and” joins values, the source holds several entries; their conditions need not be identical. Equal values may be shown once. About 50,000 (12%) of roughly 420,000 compounds were called active. A call without a number means that no potency is given here. Roughly 26% stayed inconclusive and do not appear here. The call rests on the fitted dose curve; in most records, active means well fitted inhibition curve with a large enough effect; inconclusive means small, poorly fitted or top-dose-only effect; inactive means flat fitted curve, though single readings scatter. Many of the other results were omitted from the sample, so actives are more common in it than they were. Some structures have more than one record in an assay (separate samples or runs), and their calls can disagree.
Potency means the concentration at half of the fitted maximal effect.

Test: qHTS for Inhibitors of human tyrosyl-DNA phosphodiesterase 1 (TDP1): qHTS in cells in presence of CPT; further: nearly all actives have a fitted effect of over 55% in size
Conditions: chicken DT40 Tdp1-/-;hTDP1 cells + 20 nM CPT, ATP luminescence, 48 h; series mostly up to 46.2 µM
Method in brief: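 Chicken DT40 Tdp1-/- cells complemented with human TDP1, 400 cells/well, exposed to compounds plus 20 nM camptothecin for at least 48 h at 37 C; viability read as ATP content by CellTiter-Glo luminescence.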
With `CCOC(=O)c1cc(=O)c2ccc(OCc3ccccc3)cc2o1` the Potency was “inactive”. For `Cc1cc(NC(=O)CSc2ncc(C(=O)Nc3ccc(Cl)cc3)c(=O)n2C)no1`, the Potency was “inactive”. For `COc1ccc(-c2nn(-c3ccccc3)cc2/C=N/Nc2ccccn2)cc1OC`, the Potency was 7.31 µM (active). With `COc1ccc(CNC(=O)C(=O)N2CCC3(CC2)OCCN3S(=O)(=O)c2ccc(C)cc2)cc1` the Potency was “inactive”. In the case of `CCCCNC(=O)N(O)C1N(/N=C/c2ccccc2O)C(=S)SC1(C)C` (centres undefined), the Potency is reported as “inactive”. For `COc1ccccc1/C=C1\SC(=O)N(CCC(=O)N(C)C2CCS(=O)(=O)C2)C1=O` (centres undefined), the Potency was “inactive”. For `O=C1CCC(C(=O)N2CCCCO2)CN1Cc1cccc(C(F)(F)F)c1` (centres undefined), the Potency was “inactive”. In the case of `COc1cc(/C(=C/c2ccccc2)c2ccccc2)c2c(c1)oc1ccccc12`, the Potency is reported as “inactive”. For `COc1cccc(NC(=S)N(Cc2ccc(C)cc2)Cc2ccccn2)c1`, the Potency was “inactive”. For `Cc1ccn2c(=O)nc(SCC(=O)NCc3ccc(F)cc3)nc2c1`, the Potency was “inactive”. With `CC(C)C(=O)Nc1nnc(Sc2ccc(N(C)C)cc2)s1` the Potency was “inactive”. With `COc1cccc2[nH]c(C(=O)NCCc3ccccc3)cc12` the Potency was “inactive”. With `COc1ccc2oc(N)nc2c1` the Potency was “inactive”. For `NC(=O)c1c(NC(=O)c2ccccc2)sc2c1CCCC2`, the Potency was “inactive”. In the case of `CCCn1c(C)cc(-c2csc(NC(=O)CCc3nc4ccccc4c(=O)[nH]3)n2)c1C`, the Potency is reported as 23.1 µM (active). With `Cc1[nH]n(-c2ccccc2)c(=O)c1N=Nc1ccccc1C(=O)N1CCCCC1` the Potency was “inactive”. For `CN(C)C(=O)N1CCNCC1`, the Potency was “inactive”. In the case of `CN(C)S(=O)(=O)c1cccc(NC(=O)COC(=O)C2(c3ccccc3F)CCCC2)c1`, the Potency is reported as 18.4 µM (active). With `CCN(CC)C(=O)c1nc[nH]c1C(=O)N(C)Cc1ccccc1` the Potency was “inactive”. For `CCOc1ccccc1NC(=O)Cn1ncc2ccc([N+](=O)[O-])cc21`, the Potency was “inactive”. With `Brc1nc2ncnc(NCc3ccco3)c2[nH]1` the Potency was “inactive”. With `CC(O)c1ccc(OCCN(C)c2ccccn2)cc1` (centres undefined) the Potency was “inactive”. For `O=C(CCn1nnc2ccccc21)OCC(=O)c1ccc([N+](=O)[O-])cc1`, the Potency was “inactive”. With `COc1ccc(/C=C(/CC(=O)Nc2ccc(C)cc2)c2nc3ccccc3s2)cc1` the Potency was “inactive”. With `NS(=O)(=O)c1ccc(CCNC(=O)CCCCCn2c(=O)[nH]c3ccccc3c2=O)cc1` the Potency was “inactive”. For `Cc1ccc(CN2CCN(/N=C/c3ccco3)CC2)c(C)c1`, the Potency was “inactive”. For `Cc1ccc(NC(=O)c2oc(=O)c3ccccc3c2-c2ccccc2)c(C)c1`, the Potency was 23.1 µM (active). With `CC(C)c1cc(C(=O)N/N=C/c2ccoc2)c(O)c(C(C)C)c1` the Potency was “inactive”. In the case of `Cc1ccc2c(c1)C1C[N+](C)(CC(=O)c3ccccc3)CCC1N2C(=O)c1ccccc1Cl` (centres undefined), the Potency is reported as “inactive”. In the case of `O=S1(=O)CCN(Cc2ccccc2)CC1`, the Potency is reported as “inactive”. With `CCOC(=O)c1ccc(NC(=O)c2c(NCc3cccs3)sc3c2CCCC3)cc1` the Potency was 16.4 µM (active). In the case of `COc1ccc(C2CC(c3cccs3)Nc3nnnn32)cc1` (centres undefined), the Potency is reported as “inactive”. With `COc1ccc(F)c(CN2CCC3(CCC(CNC(=O)c4ccn(C)n4)O3)CC2)c1` (centres undefined) the Potency was “inactive”. For `CCCCCCCC/C=C\CCCCCCCC(=O)OC[C@H](CO)OC(C)=O`, the activity change, negative = growth inhibition was 0.476% [at 4.12 µM] (inactive). With `CC(C)(C)c1nnc(NC(=O)C2c3ccccc3Oc3ccccc32)s1` the Potency was 23.1 µM (active). With `C/C(N)=C(/C#N)C(=O)COC(=O)CNS(=O)(=O)c1ccc(C)cc1` the Potency was “inactive”. In the case of `O=C(O)c1ccccc1-c1ccccc1C(=O)Nc1ccccc1Br`, the Potency is reported as “inactive”. In the case of `Cc1nc2sc3c(c2c(=O)n1NC(=O)CCl)CCCC3`, the Potency is reported as “inactive”. With `O=c1[nH]c(/C=C\c2cccc(C(F)(F)F)c2)nc(O)c1[N+](=O)[O-]` the Potency was “inactive”. For `COC(=O)c1c(NC(=O)c2ccc(Cl)c(Cl)c2)sc2c1CCCC2`, the Potency was “inactive”. With `COc1ccc(-c2cn3nc(N4CCCC(C(=O)NCCCOC(C)C)C4)sc3n2)cc1` (centres undefined) the Potency was 13 µM (active). With `CC(C)CCOc1ccc(C(=O)Nc2cc(S(=O)(=O)N3CCOCC3)ccc2N2CCOCC2)cc1` the Potency was 9.2 µM (active). In the case of `O=C(Nc1cccc(-n2cnnn2)c1)c1cccnc1`, the Potency is reported as “inactive”. For `CCCn1c(C(O)c2ccc(OCC)cc2)nc2ccccc21` (centres undefined), the Potency was 20.6 µM (active). For `O=C(c1cccs1)N(Cc1cc2ccccc2[nH]c1=O)CC1CCCO1` (centres undefined), the Potency was “inactive”. In the case of `COc1cc2c(cc1CNC[C@H]1O[C@@H](n3cnc(C(N)=O)n3)[C@H](O)[C@@H]1O)OCO2`, the Potency is reported as “inactive”. In the case of `CC(=O)c1ccc(NC(=O)C(C)N(C)CC(=O)Nc2ccccc2Cl)cc1` (centres undefined), the Potency is reported as “inactive”. For `Cc1cc(S(=O)(=O)N2CCOCC2)ccc1OCC(=O)N1CCOCC1`, the Potency was “inactive”. With `Cc1cc(C)nc(SCc2nnc(SCC(=O)Nc3ncc(C)s3)n2Cc2ccco2)n1` the Potency was “inactive”. In the case of `CCc1ccccc1NC(=O)CCOc1ccccc1`, the Potency is reported as “inactive”. In the case of `CSc1nc(-c2ccccc2)nc(C(Cl)Cl)n1`, the Potency is reported as 1.16 µM (active). In the case of `CC(C)Nc1nnc(SCC(=O)c2c[nH]c3ccccc23)s1`, the Potency is reported as “inactive”. In the case of `CCCN1C(=O)C(Cc2nc3ccccc3c(=O)n2-c2ccccc2)c2cc(C)ccc21` (centres undefined), the Potency is reported as “inactive and 16.4 µM (active)”. With `CC(C)(C)c1ccc(C(=O)Nc2ccc3c(c2)CCCN3C(=O)c2cccs2)cc1` the Potency was 5.8 µM (active).
